Screening data from PubChem BioAssay.
Most compounds without a hit are left out; they make up all but 11% or so of the library.
HP1b binding inh = blocks HP1-beta chromodomain binding to methylated histone tails; AlphaScreen HP1-beta / biotin-H3K9me3 peptide binding; Potency, µM (titrated, usually from 114 µM), for the others: at the top dose activity change, negative = inhibition, hits mostly inhibitors; 0.56% of 390,000 active; P83916; further: nearly all actives have a fitted effect of over 70% in size
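AlphaScreen: HP1-beta (50 nM) preformed 30 min with biotin-H3(1-18)K9me3 peptide (50 nM) in PBS pH 7.4, 0.01% Tween-20. Compound added for 30 min at RT, then streptavidin donor/nickel chelate acceptor beads (10 ug/mL) for 30 min.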
JMJD2A Tudor = JMJD2A Tudor domain (human) inhibition | O75164 | AlphaScreen JMJD2A-Tudor / H3K4me3 peptide binding | Potency, µM (doses to about 114 µM), inactives show top-dose activity change, negative = inhibition, usual class: inhibitors | 4.4% of 390,000 active | AID 504339; further: on the % scale 0 is the no-effect control and ±100 the full control effect; nearly all actives have a fitted effect of over 50% in size
G9a inh = G9a (human) methyltransferase inhibition; 8.8% of 350,000 active; Q96KQ7; AID 504332; Potency, µM (top dose mostly 102 µM), without a hit: at the top dose activity, negative = inhibition, most hits filed as inhibitors; G9a H3K9 monomethylation, AlphaScreen, 2 h; further: on the % scale 0 is the no-effect control and ±100 the full control effect; nearly all actives have a fitted effect of over 75% in size
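Quantitative HTS format: methyltransferase activity on a biotin-tagged H3K9 peptide is measured by AlphaScreen, using a rabbit anti-monomethyl-H3K9 antibody with streptavidin donor and anti-IgG acceptor beads. Final levels are 20 nM enzyme, 500 nM peptide, 20 uM SAM; 2 h RT.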
BAZ2B inh = BAZ2B (human) inhibition. AlphaScreen BAZ2B-H3K14Ac peptide displacement. 4.4% of 360,000 active. Potency, µM (highest dose often 114 µM), inactives show at the top dose activity change, negative = inhibition, actives largely listed as inhibitors; further: on the % scale 0 is the no-effect control and ±100 the full control effect; nearly all actives have a fitted effect of over 60% in size
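Compounds, titrated to a top concentration of 110 uM, were incubated 30 min at room temperature with preformed BAZ2B/acetyl-K14 H3 peptide complex (50 nM each). Proximity signal was measured by AlphaScreen after 20 min with beads.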
L3MBTL1 block = inhibitors of human L3MBTL1 | Q9Y468 | AlphaScreen L3MBTL1–H3K9me1 peptide binding | Potency, µM (doses to about 57.1 µM), inactives show top-dose activity, negative = inhibition, most hits filed as inhibitors | 0.66% of 230,000 active | AID 485360; further: on the % scale 0 is the no-effect control and ±100 the full control effect; nearly all actives have a fitted effect of over 60% in size
Target sequence (Q9Y468 whole entry, looked up): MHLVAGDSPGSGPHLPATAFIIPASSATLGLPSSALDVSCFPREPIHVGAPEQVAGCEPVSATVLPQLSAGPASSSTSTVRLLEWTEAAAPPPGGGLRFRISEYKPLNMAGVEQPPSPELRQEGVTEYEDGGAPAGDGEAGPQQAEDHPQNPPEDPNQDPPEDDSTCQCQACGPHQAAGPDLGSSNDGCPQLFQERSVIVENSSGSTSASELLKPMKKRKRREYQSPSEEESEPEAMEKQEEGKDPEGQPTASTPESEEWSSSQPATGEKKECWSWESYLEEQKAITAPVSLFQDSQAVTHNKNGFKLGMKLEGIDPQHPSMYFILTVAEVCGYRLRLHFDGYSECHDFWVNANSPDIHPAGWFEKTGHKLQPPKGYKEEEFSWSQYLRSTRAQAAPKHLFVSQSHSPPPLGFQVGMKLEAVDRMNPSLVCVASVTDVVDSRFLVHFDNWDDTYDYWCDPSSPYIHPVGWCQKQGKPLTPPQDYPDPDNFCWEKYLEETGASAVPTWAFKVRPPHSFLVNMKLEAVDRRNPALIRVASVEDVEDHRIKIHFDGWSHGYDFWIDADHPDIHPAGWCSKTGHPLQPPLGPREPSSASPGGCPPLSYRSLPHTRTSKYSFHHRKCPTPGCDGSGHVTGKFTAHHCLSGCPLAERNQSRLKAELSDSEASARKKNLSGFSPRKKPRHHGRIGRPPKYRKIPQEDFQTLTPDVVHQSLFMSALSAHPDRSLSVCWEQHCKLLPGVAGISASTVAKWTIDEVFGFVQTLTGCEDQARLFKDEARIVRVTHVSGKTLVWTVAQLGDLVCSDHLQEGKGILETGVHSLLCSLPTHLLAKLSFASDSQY
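AlphaScreen assay: L3MBTL1 (50 nM final) was preincubated 30 min at room temperature with biotinylated H3(1-15)K9me1 peptide (75 nM final), then 30 min with library compounds; streptavidin donor and nickel chelate acceptor beads (10 ug/mL final) added, 30 min dark.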
* marks the source's active call; other numbers are inactive results; ? = inconclusive; nt = no result given; ! = repeats disagree; [ ] = another dose, or the depositor's remark. The call rests on the fitted dose curve; in most records, active means well fitted inhibition curve with a large enough effect; inconclusive means small, poorly fitted or top-dose-only effect; inactive means no such curve, though single readings can be large or run the other way. Potency means the concentration at half of the fitted maximal effect.

SMILES | HP1b binding inh | JMJD2A Tudor | G9a inh | BAZ2B inh | L3MBTL1 block
COC1(OC)C(=N/O)/C(=N\O)CCC1O (stereo not given) | 6.5% | -30.8% | 11.2µM* | ? | nt
COc1ccc(-c2nc(S(=O)(=O)c3ccc(C)cc3)c(N3CCCCC3)o2)cc1 | ? | 50.1µM* | 3.55µM* | ? | nt
COc1ccc(C(=O)Nc2cc3c(cc2C(=O)O)OCCCO3)c(OC)c1 | 0.0% | -7.7% | 18.4%[59 µM] | -0.3% | nt
Cc1ccc2oc3c(c(=O)c2c1)C(c1ccccc1F)N(CCCN(C)C)C3=O (stereo not given) | 23.6% | -7.9% | -17.1%[59 µM] | -3.0% | nt
COc1ccc(OC)c(NC(=O)CSc2nccn2-c2cc(C)cc(C)c2)c1 | ? | 10µM* | 15.8µM* | 12.6µM* | nt
Cc1cccc(-n2c(O)c(C=Nc3ccc(O)cc3)c3ccccc3c2=O)n1 | 10.1% | -24.2% | 50.1µM* | ? | -8.9%
Cc1cccc(C(=O)NNC2=C(C(=O)C(F)(F)F)CCC2)c1O | -22.0% | 79.4µM* | ? | 17.8µM* | nt
CN(C)CCCNCCCNC(=O)/C(=N\O)c1ccccn1 | 32.4% | ? | 7.94µM* | 50.1µM* | -9.0%
CC1(C(O)(C#CC[N+]2(C)CCCCC2)c2ccccc2)CCCC1 (stereo not given) | ? | ? | ? | ? | -7.8%
CCN(Cc1ccccc1)C(=O)C1CCC(CNc2c(N3CCOCC3)c(=O)c2=O)CC1 (stereo not given) | 26.3% | -17.0% | ? | 8.4% | nt
Cc1ccc2c(c1)NC(=O)C(CC(=O)NC1CCCCC1C)O2 (stereo not given) | 60.3% | 2.1% | 44.7µM* | 5.0% | 15.5%
N#CN1CCC(NC(=O)c2cccc(F)c2)CC1 | nt | -12.3% | nt | nt | nt
COc1cccc(C(=O)c2cn(CC(=O)Nc3cccc(Cl)c3C)c3nc(C)ccc3c2=O)c1 | 38.7% | -2.6% | 6.7%[59 µM] | 4.1% | nt
Cc1c(NC(=O)Oc2ccccc2)sc(=S)n1C | -13.6% | -30.8% | 44.7µM* | ? | nt
O=C(CCCSc1ccccc1)Nc1nc(-c2ccccn2)cs1 | 15.8% | -26.8% | ? | -0.6% | nt
O=S(=O)(NCCc1csc2nc(-c3ccc(Cl)cc3)nn12)c1ccc(Oc2ccccc2)cc1 | 33.5% | -2.9% | -5.0%[59 µM] | -1.7% | nt
CN1C[C@@H]2[C@@H]3C(=O)N(Cc4ccccc4)C(=O)[C@@H]3[C@](C)(C1=O)N2C(=O)c1ccccc1 | 30.8% | -13.3% | nt | nt | nt
O=C(NCc1cccnc1)c1cc(-c2ccco2)on1 | 23.1% | -8.3% | 39.8µM* | -33.9% | -8.8%
Cc1ccc(-c2nc3sccn3c2Nc2ccccc2C)cc1 | ? | 44.7µM* | 12.6µM* | 7.08µM* | nt
COc1ccc(CNC(=O)c2ccc(N3CCCC3)c(NC(=O)NCc3ccc(F)cc3)c2)cc1 | 2.7% | ? | ? | -23.6% | nt
O=C(NCCCn1ccnc1)C1CCCN(S(=O)(=O)c2ccc(F)cc2)C1 (stereo not given) | 23.2% | 12.6µM* | 13.9%[59 µM] | -11.5% | nt
CCn1c(=O)c(C(=O)CN2c3ccccc3CC2C)c(N)n(Cc2ccccc2)c1=O (stereo not given) | ? | ? | 22.4µM* | 35.5µM* | -18.0%
OCCN(Cc1ccccc1)Cc1ccccc1F | 44.7µM* | 1.78µM* | 2.51µM* | 25.1µM* | 30.9%[11.4 µM]
COc1ccc(C(C)=O)cc1CSc1nnc(Nc2ccc(C)cc2)s1 | 52.7% | 3.1% | 10µM* | -33.5% | 5.2%
O=C(CNS(=O)(=O)c1ccccc1)NCc1ccco1 | 28.1% | -0.3% | 79.4µM* | -32.1% | nt
SMILES | HP1b binding inh | JMJD2A Tudor | G9a inh | BAZ2B inh | L3MBTL1 block
O=C(CN1Cc2ccccc2C1=O)Nc1cc(F)ccc1F | 35.4% | -13.5% | -9.9%[59 µM] | -0.1% | nt
C/C(=N\O)C(C)/[N+]([O-])=C/c1nc(C)c(C)n1O (stereo not given) | 4.8% | 7.08µM* | nt | nt | nt
CC(Sc1nc(N)cc(N)n1)C(=O)NCC1CCCO1 (stereo not given) | 35.6% | 6.0% | 8.7%[12.7 µM] | -2.0% | 4.0%
Cc1cccc(CNC(=O)C2CCN(c3nc4ccc(Cl)cc4[nH]3)CC2)c1 | 11.5%[57 µM] | -30.8% | -4.1%[59 µM] | -3.5% | nt
CCC(C(=O)Nc1ccc(C(=O)OC)cc1)n1nc(-c2ccc(C)cc2)c2c(c1=O)CCCC2 (stereo not given) | 52.7% | -21.7% | 2.1%[59 µM] | 7.9% | nt
CC(C(=O)Nc1ccc([N+](=O)[O-])cc1Cl)N1CCN(S(=O)(=O)c2cccs2)CC1 (stereo not given) | -2.5% | ? | 10.2%[12.7 µM] | -8.8% | -13.2%
COc1ccc(CNc2ncc(-c3ccc(Cl)cc3)n2C)c(OC)c1OC | ? | 25.1µM* | 70.8µM* | ? | -6.5%
Cc1ccc(C)c(N(C)C(=O)C2CCN(S(=O)(=O)c3cccc4nsnc34)CC2)c1 | 30.1% | -19.0% | -0.6%[59 µM] | nt | nt
O=C(O)C1CCCCC1C(=O)Nc1ccc2c(c1)OCCO2 (stereo not given) | 16.5% | -15.4% | 2.51µM* | -0.9% | 7.7%
CCN1CCN(c2cc(C)c3cc(NC(=S)N4CCN(c5ccccc5F)CC4)ccc3n2)CC1 | -5.9% | ? | 44.7µM* | ? | nt
N#CC(C#N)=NNc1ccc(S(=O)(=O)N2CCCCC2)cc1 | -35.3% | 39.8µM* | 10µM* | ? | -21.7%
Cc1cc(=O)[nH]c(-n2[nH]c3c(c2=O)CCCC3)n1 | 22.3% | 2.24µM* | -46.9%[59 µM] | 12.6µM* | -2.8%
Cc1cccn2c(Nc3ccccc3)c(-c3ccccn3)nc12 | 8.9% | 12.6µM* | 39.8µM* | 17.8µM* | nt
CC1CCCCN1C(=O)CSc1nnc(-c2ccco2)n1C (stereo not given) | 19.2% | 0.7% | -2.3% | -2.6% | nt
O=C(CCCn1c(=S)[nH]c2ccsc2c1=O)NCc1ccco1 | 4.4% | 56.2µM* | ? | ? | 2.3%
CCC(=O)O[C@@H](OP(=O)(CCCCc1ccccc1)CC(=O)N1C[C@H](C2CCCCC2)C[C@H]1C(=O)O)C(C)C (stereo not given in full) | nt | nt | -9.8%[12.7 µM] | nt | nt
O=C(NCc1ncc(C(F)(F)F)cc1Cl)Nc1ccccc1 | 9.0% | -6.8% | -3.4%[12.7 µM] | 3.0% | nt
Cn1c(-c2csc(-c3ccccc3)n2)n[nH]c1=S | -5.1% | 28.2µM* | -135.7%[59 µM] | -18.2% | 32.4%
COC(=O)C1=C(C)N(Cc2ccccc2)C(=NCC(C)C)N[C@H]1c1ccccc1 | -7.2% | -32.4% | 50.1µM*! | 5.9% | 5.5%
CCc1ccccc1NC(=O)CSc1nc2ncccc2o1 | 17.7% | -10.3% | 5.5%[59 µM] | 1.1% | nt
COc1cccc(CNC(=O)c2cccc(N3CCCS3(=O)=O)c2)c1 | 22.2% | -7.1% | -12.6%[59 µM] | 2.5% | nt
N#Cc1c(C(F)(F)F)cc(-c2ccc(Cl)c(Cl)c2)nc1SCCN1CCOCC1 | 33.3% | -5.7% | 56.2µM* | -5.8% | 3.8%
COc1ccc(-c2noc(Cn3c(=O)c4ccccc4n(CC(=O)Nc4cccc(OC)c4)c3=O)n2)cc1 | 33.4% | 1.0% | -0.7%[59 µM] | -9.8% | nt
CCOc1ccc(CCNc2ncnc3onc(C)c23)cc1OCC | 31.9% | -9.1% | -2.9%[59 µM] | 4.5%[57.1 µM] | nt
